Test results: PubChem BioAssay AID1159580 (chemical genetic matrix, 2015)
Where “and” joins values, the source holds several entries; their conditions need not be identical. Equal entries are not always repeated. The campaign covered roughly 5,500 compounds. About 2,000 (36%) were called active. About 18% were inconclusive and are not listed. Rule as the data show it: active = normalized growth mostly below about 0.91 (no sharp cut-off); inconclusive = no clear call, values can overlap the other calls; inactive = mostly above about 0.92. This is one part of the list.

Test: chemical genetic growth profiling, strain panel (AID 1159580);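 also: tested at 20 µM; growth read once vehicle control cultures reached saturation at 30 °C; 1 = growth at the plate median or of vehicle wells; lower values mean less growth of the strain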
Conditions: S. cerevisiae deletion strains, growth OD

Measured: normalized growth

CCCCOc1ccc(C(=O)CCN2CCCCC2)cc1
inactive: locus YAL030W, strain snc1, stronger effect = lower value 0.977 | locus YBL061C, strain skt5, stronger effect = lower value 0.968 | locus YBR021W, strain FUR4, stronger effect = lower value 0.918 | locus YBR023C, strain chs3, stronger effect = lower value 0.95 | locus YBR171W, strain sec66, stronger effect = lower value 0.981 | locus YBR229C, strain ROT2, stronger effect = lower value 1 | locus YCL011C, strain gbp2, stronger effect = lower value 0.966 | locus YCL016C, strain dcc1, stronger effect = lower value 0.927 | locus YCR088W, strain abp1, stronger effect = lower value 0.94 | locus YDL005C, strain med2, stronger effect = lower value 0.994 | locus YDL040C, strain nat1, stronger effect = lower value 0.989 | locus YDL101C, strain DUN1, stronger effect = lower value 0.907 | locus YDL185W, strain tfp1, stronger effect = lower value 0.961 | locus YDR001C, strain nth1, stronger effect = lower value 0.992 | locus YDR101C, strain arx1, stronger effect = lower value 0.951 | locus YDR159W, strain sac3, stronger effect = lower value 0.913 | locus YDR297W, strain sur2, stronger effect = lower value 0.952 | locus YER015W, strain faa2, stronger effect = lower value 0.967 | locus YER111C, strain swi4, stronger effect = lower value 0.979 | locus YGL078C, strain dbp3, stronger effect = lower value 0.928 | locus YGL167C, strain pmr1, stronger effect = lower value 0.986 | locus YGL227W, strain vid30, stronger effect = lower value 0.997 | locus YHR079C, strain IRE1, stronger effect = lower value 1.04 | locus YIL125W, strain kgd1, stronger effect = lower value 0.957 | locus YJL092W, strain hpr5, stronger effect = lower value 0.918 | locus YJL115W, strain asf1, stronger effect = lower value 0.926 | locus YJL129C, strain trk1, stronger effect = lower value 0.899 | locus YJL154C, strain vps35, stronger effect = lower value 0.968 | locus YJL166W, strain qcr8, stronger effect = lower value 0.925 | locus YJL187C, strain SWE1, stronger effect = lower value 0.962
0.415 (active) and 0.996 (inactive): locus YJL095W, strain BCK1, stronger effect = lower value
active: locus YAL013W, strain DEP1, stronger effect = lower value 0.807 | locus YAL021C, strain ccr4, stronger effect = lower value 0.871 | locus YAL026C, strain drs2, stronger effect = lower value 0.107 | locus YBR009C, strain hhf1, stronger effect = lower value 0.879 | locus YBR231C, strain swc5, stronger effect = lower value 0.866 | locus YBR279W, strain paf1, stronger effect = lower value 0.931 | locus YCL029C, strain bik1, stronger effect = lower value 0.857 | locus YCL061C, strain MRC1, stronger effect = lower value 0.875 | locus YCL069W, strain vba3, stronger effect = lower value 0.139 | locus YDL035C, strain GPR1, stronger effect = lower value 0.772 | locus YDL074C, strain BRE1, stronger effect = lower value 0.5 | locus YDL134C, strain PPH21, stronger effect = lower value 0.137 | locus YDL192W, strain arf1, stronger effect = lower value 0.54 | locus YDR069C, strain doa4, stronger effect = lower value 0.898 | locus YDR137W, strain rgp1, stronger effect = lower value 0.769 | locus YDR162C, strain NBP2, stronger effect = lower value 0.44 | locus YDR195W, strain ref2 1.29 [resistant] | locus YDR318W, strain mcm21, stronger effect = lower value 0.0958 | locus YDR334W, strain swr1, stronger effect = lower value 0.851 | locus YDR335W, strain msn5, stronger effect = lower value 0.277 | locus YDR388W, stronger effect = lower value 0.53 | locus YDR392W, strain spt3, stronger effect = lower value 0.108 | locus YDR502C, strain sam2, stronger effect = lower value 0.657 | locus YEL003W, strain gim4, stronger effect = lower value 0.888 | locus YEL037C, strain rad23, stronger effect = lower value 0.853 | locus YEL061C, strain CIN8 (second series), stronger effect = lower value 0.446 | locus YEL061C, strain CIN8, stronger effect = lower value 0.675 | locus YER016W, strain bim1, stronger effect = lower value 0.9 | locus YER110C, stronger effect = lower value 0.275 | locus YER155C, strain BEM2 (second series), stronger effect = lower value 0.146 | locus YER155C, strain BEM2, stronger effect = lower value 0.258 | locus YER167W, strain BCK2, stronger effect = lower value 0.277 | locus YFR010W, strain ubp6, stronger effect = lower value 0.815 | locus YGL086W, strain mad1, stronger effect = lower value 0.157 | locus YGL173C, strain kem1, stronger effect = lower value 0.845 | locus YGL240W, strain doc1, stronger effect = lower value 0.85 | locus YGL248W, strain PDE1, stronger effect = lower value 0.0961 | locus YGL253W, strain hxk2, stronger effect = lower value 0.252 | locus YGR078C, strain PAC10, stronger effect = lower value 0.187 | locus YGR135W, strain pre9, stronger effect = lower value 0.42 | locus YGR229C, strain SMI1, stronger effect = lower value 0.428 | locus YGR252W, strain gcn5, stronger effect = lower value 0.402 | locus YHR013C, strain ard1, stronger effect = lower value 0.707 | locus YHR027C, strain rpn1, stronger effect = lower value 0.901 | locus YHR079C, strain IRE1 (second series), stronger effect = lower value 0.854 | locus YHR094C, strain hxt1, stronger effect = lower value 0.0833 | locus YHR129C, strain ARP1, stronger effect = lower value 0.413 | locus YHR142W, strain chs7, stronger effect = lower value 0.155 | locus YHR200W, strain rpn10, stronger effect = lower value 0.838 | locus YIL066C, strain RNR3, stronger effect = lower value 0.134 | locus YIL073C, strain SPO22, stronger effect = lower value 0.281 | locus YIR030C, strain dcg1, stronger effect = lower value 0.486 | locus YJL095W, strain BCK1 (second series), stronger effect = lower value 0.734 | locus YJL134W, strain LCB3, stronger effect = lower value 0.533 | locus YJL164C, strain tpk1, stronger effect = lower value 0.883 | locus YJL168C, strain set2, stronger effect = lower value 0.468 | locus YJL187C, strain SWE1 (second series), stronger effect = lower value 0.84 | locus YJR043C, strain POL32, stronger effect = lower value 0.636
0.135 (active) and 0.992 (inactive): locus YHR030C, strain SLT2, stronger effect = lower value
